# The whole screen tested about 48,000 compounds, of which about 13,000 (27%) showed an effect of 50% or more. This is one part of the list.
# Tested on: Wolbachia pipientis
# Experiment: Anti-Wolbachia Cell-Based Screen
# Format: functional
# Design: scale not given: in the data most compounds retested in dose-response had high values
# Conditions: 5 µM
row,Compound,Percent Effect
1,Cc1cc(-c2nc(C3(NC(=O)OC(C)(C)C)CCC3)no2)on1,26.17%
2,CCC(Nc1ncnc2sc(C(=O)O)c(C)c12)c1ccnn1C (configuration not stated),-0.5167%
3,Cc1cc(C(=O)NCC(O)c2ccc(Cl)s2)c(C)o1 (configuration not stated),-36.26%
4,c1cnc(CC2CCN(c3cnccn3)CC2)cn1,139.5%
5,Cc1ccc(CNC2(Cc3cc(C(C)(C)O)on3)COC2)o1,-11.3%
6,O=C(c1ccco1)N1CCC(n2cc(-c3ccsc3)nn2)CC1,0.1659%
7,CC(C)c1nnc2n1CCN(C(=O)c1cnc(C3CC3)s1)C2,-14.42%
8,CCCOc1cc(C)c2c(c1C)C[C@H]([C@H](C)C(=O)O)CC2,-9.304%
9,Cc1ccc(CS(=O)(=O)CC(=O)NCc2ccccc2F)cc1,-26.12%
10,Cc1nc(C2CCN(S(=O)(=O)c3ccc(Cl)cc3)CC2)n[nH]1,2.775%
11,CN1CCOC[C@H]1c1nc(-c2cccnc2)c[nH]1,-3.029%
12,O=C1NCCN1C1CCN(Cc2coc(-c3ccc(F)cc3)n2)CC1,91.35%
13,CC(=O)CCCC(=O)N(Cc1ccsc1)CC(C)C,-0.6388%
14,CS(=O)(=O)c1cccc(C(=O)NCC2(c3ccccc3)CC2)c1,-5.384%
15,CCCc1nn(C2CCN(C3CC3)C2=O)c(=O)o1 (configuration not stated),-0.5192%
16,O=C(NCCN1CCOCC1)Nc1cnc2cc(Cl)ccc2c1O,96.85%
17,c1cnnc(NCC2CN(CCN3CCCCC3)CCO2)c1 (configuration not stated),-1.688%
18,CCOc1ccccc1C(CC(=O)Nc1ccccc1F)NC(C)=O (configuration not stated),-7.406%
19,COCCN1CCN(Cc2cccc(C(N)=O)c2)CC1C (configuration not stated),5.406%
20,CN(Cc1ccco1)C(=O)CN1CCOC(Cn2cccn2)C1 (configuration not stated),126.4%
21,O=C(NCc1cccnc1)NC1CCCN(c2ncccn2)C1 (configuration not stated),12.61%
22,COc1ccc(-c2c(C(C)C)nn3c(=N)c(C#N)n[nH]c23)cc1,89.55%
23,CN(C)CCN1CCOCC2(CCCN(C(=O)c3ccccc3)C2)C1.O=C(O)C(F)(F)F.O=C(O)C(F)(F)F (configuration not stated),-4.449%
24,CC(=O)N1CCC(c2nccnc2CNC(=O)c2cc[nH]n2)CC1,109.1%
25,CNC(=O)c1ccc(CN(C(=O)c2scnc2C)C2CC2)cc1,4.078%
26,Cc1ccc(N2CCCC(NCCS(C)(=O)=O)C2)nn1 (configuration not stated),2.432%

row,Compound,Percent Effect
1,O=C(O)C(F)(F)F.O=C(O)C(F)(F)F.O=C(O)C(F)(F)F.c1cnc(NCc2noc3c2CN(CCN2CCCC2)CC3)nc1,-9.81%
2,Cc1noc(C)c1CN1CCCC2(C1)CN(Cc1nccn1C)CCO2.O=C(O)C(F)(F)F.O=C(O)C(F)(F)F (configuration not stated),-4.465%
3,O=C(c1ccncc1)N1CCN(c2ccc(F)cc2Cl)CC1,2.697%
4,Cc1nc(N2CCC(C(O)c3nccn3C)CC2)c2sccc2n1 (configuration not stated),-1.351%
5,CC(C)(C)C(=O)N1C[C@@H](F)[C@@H](OCc2nc3ccccc3o2)C1,-2.26%
6,CCc1nnc2n1CCN(C(=O)c1cc3ccc(C)cc3[nH]1)C2,95.03%
7,Cc1ccc(C2NC(=O)c3cc(C(C)C)sc3N2)cc1 (configuration not stated),93.7%
8,COc1cc(CNC(=O)C2CC(=O)N(C(C)C)C2)ccn1 (configuration not stated),-0.8085%
9,CCSC(C)C(=O)N1CCC(c2nn(C)c(=O)n2-c2ccccc2)CC1 (configuration not stated),-5.623%
10,CCc1cc(N[C@@H](CC(C)C)C(N)=O)n2nc(C)c(C)c2n1,1.157%
11,CN1CCN(c2ncc3c(c2C(=O)O)CCN(C2CCOC2)C3)CC1.O=C(O)C(F)(F)F.O=C(O)C(F)(F)F (configuration not stated),2.308%
12,CC(C)Cc1cc(C(=O)NCC(c2ccc(F)cc2)N(C)C)n(C)n1 (configuration not stated),-14.68%
13,Cc1cc(Cl)cc(C)c1CNC1CCN(CC(=O)N(C)C)CC1,-21.25%
14,Cc1nc(NC(=O)CCc2c(C)nc3cc(O)nn3c2C)sc1C,101.2%
15,O=C(O)c1cc(-c2cc[nH]n2)cc(S(=O)(=O)N2CCCCCC2)c1,5.373%
16,Cc1ccc(C)c(OCCNC(=O)C2CCOC2)c1 (configuration not stated),-7.675%
17,Cn1cc(CN2CCCN(C(=O)c3ccc4c(c3)COC4)CC2)cn1,-5.776%
18,Cc1noc(C(C)Nc2ccc3oc(C(C)C)nc3c2)n1 (configuration not stated),8.094%
19,Cc1ccc(-c2noc(CN3CC(n4cc(C)cn4)C3)n2)cc1,109%
20,CCN1CC2(CC1=O)CN(Cc1cnn(C)c1)CCN(C(C)=O)C2.O=C(O)C(F)(F)F (configuration not stated),1.894%
21,CCc1ncncc1C(=O)NCCNS(=O)(=O)c1ccccc1,12.25%
22,CC(C(N)=O)S(=O)(=O)Cc1cc(Cl)c2c(c1)OCO2 (configuration not stated),-4.736%
23,COCCN1C(=O)C[C@@H]2[C@H]1CCN2C(=O)COc1ccccc1,-17.47%
24,CN1CCC(NCC2(O)CCCN(Cc3ccccc3F)C2=O)CC1 (configuration not stated),-22.31%
25,CC(C)(N)C(=O)N1CCC(c2nccnc2Oc2ccccc2F)CC1,77.45%
26,COc1ccccc1C1(O)CCCN(C(=O)c2csc(C(C)=O)c2)C1 (configuration not stated),80.49%

# — ChEMBL document CHEMBL3988442, “University of Dundee, Small-Polar-MMV Screening Library” (2021)
